Measured values: PubChem BioAssay
Activity calls are given as the source filed them.

What was measured:
[1] = E. coli DRC41 culture turbidity changes, primary screen, E. coli filamentation inducer project, strain DRC41, OD650, 48 h (AID 1152);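 also: E. coli MC1000 strain DRC41 lacking acrAB efflux pump and sulA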; settings: E. coli DRC41 (acrAB sulA), higher = more signal, called active from +8 up or from −8 down
[2] = small-molecule binders of probe aLefty1, primary screen, biochemical, small-molecule microarray, 635/667 nm fluorescence (AID 1153); settings: higher = more signal;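 also: score merges spot fluorescence with signal-to-noise ratio from the scanned slide images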
[3] = PSAC antagonists in infected red cells, primary screen, cell-based, P. falciparum Indochina, OD700, 1 h (AID 1154); settings: P. falciparum Indochina infected RBC osmotic lysis, higher = more signal, called active from +8 up or from −8 down
[4] = PSAC antagonists in infected red cells, primary screen, cell-based, P. falciparum Indochina, OD700, 2 h (AID 1155);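 also: lysis reports solute entry through the parasite surface anion channel PSAC; channel blockers reduce lysis of infected cells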; settings: P. falciparum Indochina infected erythrocytes, osmotic lysis OD700; higher = more signal, called active from +8 up or from −8 down
[5] = osmotic lysis modulators in infected erythrocytes, primary screen, PSAC antagonist project, cell-based, P. falciparum Indochina, OD700, 3 h (AID 1156); settings: higher = more signal, called active from +8 up or from −8 down
[6] = PSAC antagonists in infected red cells, primary screen, cell-based, P. falciparum Indochina, OD700, 18 h (AID 1157); settings: P. falciparum Indochina infected erythrocytes, osmotic lysis OD700, 18 h; higher = more signal, called active from +8 up or from −8 down
[7] = modulators of S6 phosphorylation in cells, primary screen, cell-based, A549, cytoblot, luminescence, serum-stimulated (AID 1158); settings: A549 phospho-S6 cytoblot, 5 h, higher = more signal;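 also: serum-stimulated A549 lung adenocarcinoma cells; signal is phosphorylated S6 detected by cytoblot immunostaining with HRP secondary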
[8] = molecular target: NADPH oxidase 2 (Homo sapiens) (UniProt P04839); assay: NOX2-dependent H2O2 signal modulators, primary screen, NOX inhibitor project, cell-based, HEK293-NOX2, PMA-stimulated, Amplex Red fluorescence (AID 1159); settings: 45 min, higher = more signal, called active from +8 up or from −8 down; also: test concentration not given here
[9] = molecular target: NADPH oxidase 4 (Homo sapiens) (UniProt Q9NPH5); assay: NOX4-dependent H2O2 signal modulators, primary screen, NOX inhibitor project, cell-based, HEK293-NOX4, tetracycline-induced, Amplex Red fluorescence (AID 1160); settings: 45 min, higher = more signal, called active from +8 up or from −8 down
[10] = molecular target: NADPH oxidase 5 (Homo sapiens) (UniProt Q96PH1); assay: NOX5-dependent H2O2 signal modulators, primary screen, NOX inhibitor project, cell-based, HEK293-NOX5, Amplex Red fluorescence (AID 1161); settings: HEK293-NOX5, ionomycin, 45 min, higher = more signal
Sequence of NADPH oxidase 5 (Homo sapiens) (Q96PH1 whole entry, looked up): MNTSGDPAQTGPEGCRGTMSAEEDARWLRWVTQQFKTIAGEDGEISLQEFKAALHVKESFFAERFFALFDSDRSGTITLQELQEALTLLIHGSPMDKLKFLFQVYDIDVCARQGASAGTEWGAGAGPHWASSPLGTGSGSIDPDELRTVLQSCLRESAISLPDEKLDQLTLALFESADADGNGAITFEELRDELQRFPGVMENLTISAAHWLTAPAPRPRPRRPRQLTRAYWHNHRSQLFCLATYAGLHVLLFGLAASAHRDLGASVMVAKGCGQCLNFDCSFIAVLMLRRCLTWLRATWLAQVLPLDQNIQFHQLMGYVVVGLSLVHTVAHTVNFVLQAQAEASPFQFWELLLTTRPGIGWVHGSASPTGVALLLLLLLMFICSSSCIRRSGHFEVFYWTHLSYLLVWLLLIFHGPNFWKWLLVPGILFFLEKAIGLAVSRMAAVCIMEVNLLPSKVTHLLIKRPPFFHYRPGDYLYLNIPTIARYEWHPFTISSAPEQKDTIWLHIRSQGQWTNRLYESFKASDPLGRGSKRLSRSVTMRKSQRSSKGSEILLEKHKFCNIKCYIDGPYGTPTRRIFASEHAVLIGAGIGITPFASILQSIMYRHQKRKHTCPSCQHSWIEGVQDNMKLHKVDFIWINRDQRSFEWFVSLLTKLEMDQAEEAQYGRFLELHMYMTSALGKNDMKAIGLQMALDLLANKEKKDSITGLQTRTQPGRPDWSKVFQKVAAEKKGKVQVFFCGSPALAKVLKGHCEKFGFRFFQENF

Sequence of NADPH oxidase 4 (Homo sapiens) (Q9NPH5 whole entry, looked up): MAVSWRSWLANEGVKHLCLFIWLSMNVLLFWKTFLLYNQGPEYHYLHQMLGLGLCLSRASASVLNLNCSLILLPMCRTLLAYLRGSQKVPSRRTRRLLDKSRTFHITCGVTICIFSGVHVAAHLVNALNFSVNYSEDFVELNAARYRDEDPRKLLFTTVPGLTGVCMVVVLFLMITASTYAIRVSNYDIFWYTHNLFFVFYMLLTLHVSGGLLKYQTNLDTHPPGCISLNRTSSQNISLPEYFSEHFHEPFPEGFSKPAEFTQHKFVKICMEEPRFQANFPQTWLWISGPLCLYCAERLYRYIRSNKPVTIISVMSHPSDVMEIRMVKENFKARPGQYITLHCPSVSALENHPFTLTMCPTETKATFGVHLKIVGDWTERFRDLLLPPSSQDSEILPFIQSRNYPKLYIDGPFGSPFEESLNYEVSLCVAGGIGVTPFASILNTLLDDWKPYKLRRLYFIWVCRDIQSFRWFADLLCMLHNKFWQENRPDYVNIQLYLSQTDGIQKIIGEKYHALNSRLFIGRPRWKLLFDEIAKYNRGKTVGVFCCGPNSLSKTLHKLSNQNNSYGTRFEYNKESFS
Sequence of NADPH oxidase 2 (Homo sapiens) (P04839 whole entry, looked up): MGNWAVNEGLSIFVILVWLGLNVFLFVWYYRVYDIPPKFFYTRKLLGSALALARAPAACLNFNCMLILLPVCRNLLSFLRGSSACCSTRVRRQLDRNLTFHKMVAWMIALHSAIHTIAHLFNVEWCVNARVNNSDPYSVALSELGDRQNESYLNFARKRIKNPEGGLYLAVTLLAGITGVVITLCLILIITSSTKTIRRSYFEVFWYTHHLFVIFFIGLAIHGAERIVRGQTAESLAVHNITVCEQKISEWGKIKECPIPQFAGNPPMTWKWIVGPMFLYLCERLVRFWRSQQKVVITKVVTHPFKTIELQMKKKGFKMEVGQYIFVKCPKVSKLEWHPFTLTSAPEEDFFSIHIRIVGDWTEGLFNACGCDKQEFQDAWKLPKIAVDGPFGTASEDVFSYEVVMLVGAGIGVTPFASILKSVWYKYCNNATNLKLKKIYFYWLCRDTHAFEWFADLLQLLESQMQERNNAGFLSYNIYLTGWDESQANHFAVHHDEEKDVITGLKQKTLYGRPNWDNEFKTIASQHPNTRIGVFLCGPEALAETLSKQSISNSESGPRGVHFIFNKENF

Row | SMILES | z-score [1] | composite z-score [2] | z-score [3] | z-score [4] | z-score [5] | z-score [6] | z-score [7] | z-score [8] | z-score [9] | z-score [10]
1 | COc1ccc(CCNC(=O)[C@@]2(Sc3ccc(C)cc3)CC(=O)N(C3Cc4ccccc4C3)[C@@H]2c2ccc(CO)cc2)cc1 | -0.336 (inactive) | 0.366 | 4.53 (inactive) | -0.205 (inactive) | -0.0174 (inactive) | -0.874 (inactive) | 1.66 | -2.19 (inactive) | -1.05 (inactive) | -4.9
2 | COC(=O)[C@@]1(Cc2ccccc2)[C@H]2c3cc(C(=O)N(C)C)n(CCN4CNCC4=O)c3C[C@H]2CN1C(=O)c1ccccc1 | -0.65 (inactive) | 0.673 | 0.274 (inactive) | 0.759 (inactive) | 0.307 (inactive) | 0.789 (inactive) | -0.646 | 0.61 (inactive) | 0.554 (inactive) | 0.0884
3 | Cc1ccc(S[C@]2(C(=O)O)CC(=O)N(C3Cc4ccccc4C3)[C@@H]2c2ccc(CO)cc2)cc1 | -0.0458 (inactive) | 0.212 | 3.54 (inactive) | -0.273 (inactive) | 0.385 (inactive) | -0.333 (inactive) | -0.401 | -0.0451 (inactive) | -0.498 (inactive) | 1.58
4 | COc1ccc(NC(=O)O[C@H]2[C@H](OC(=O)Nc3ccccc3)[C@H](OC(=O)Nc3ccccc3)[C@@H](OC)O[C@@H]2CO)cc1 | -1.37 (inactive) | 0.457 | 8.18 (active) | 1.26 (inactive) | -0.329 (inactive) | 0.889 (inactive) | 0.0488 | 0.824 (inactive) | -0.11 (inactive) | -0.922
5 | COc1ccc([Si](C)(C)[C@@H]2[C@@H](CC(=O)N(CCO)Cc3ccccc3)O[C@]3(C(=O)N(c4ccccc4)c4ccccc43)[C@H]2C)cc1 | 1.3 (inactive) | 0.201 | 9.05 (active) | 1.2 (inactive) | -1.43 (inactive) | 0.303 (inactive) | 1.73 | -0.0719 (inactive) | 0.574 (inactive) | -1.55
6 | O=C1OCC=C[C@H]2OC34C=CCN(Cn5nnc6ccccc65)C(=O)[C@H]3N(CCCO)C(=O)[C@@H]4[C@@H]12 (stereo not given in full) | 1.54 (inactive) | 0.0861 | 0.243 (inactive) | -1.01 (inactive) | 1.24 (inactive) | -0.602 (inactive) | 0.277 | 0.847 (inactive) | -1.42 (inactive) | 0.1
7 | COC(=O)[C@@]1(Cc2ccc(OC)cc2)[C@@H]2C(=CC(=O)[C@H]2CC(=O)C(=O)N(C)C)CN1C(=O)c1ccccc1 | -2.06 (inactive) | 0.485 | 2.07 (inactive) | 0.584 (inactive) | 0.481 (inactive) | 1.38 (inactive) | 0.808 | -0.192 (inactive) | 1.39 (inactive) | 1.32
8 | O[C@@H](Cc1ccccc1)[C@@H](/C=C/C1CC1)N(CC#Cc1ccccc1)Cc1cccc(Cl)c1 | 1.96 (inactive) | 0.161 | 1.49 (inactive) | 0.761 (inactive) | 0.124 (inactive) | 0.23 (inactive) | 0.715 | 0.166 (inactive) | 0.727 (inactive) | -0.406
9 | CCOC(=O)C1=CC[C@@H](c2ccc(OCc3ccccc3)c(OC)c2)N(S(=O)(=O)c2ccc(C)cc2)[C@H]1c1ccc(SC)cc1 | -1.21 (inactive) | 0.524 | 0.658 (inactive) | 0.9 (inactive) | 0.692 (inactive) | 0.387 (inactive) | -0.635 | 0.877 (inactive) | 0.0161 (inactive) | -0.508
10 | C=CCC(OC(C)=O)[C@@H]1[C@@H](N(Cc2cc3ccccc3o2)C(=O)c2ccc(C)cc2)c2cc(OCCCO)ccc2N1C(=O)Cc1ccc(OC)cc1 (stereo not given in full) | 1.72 (inactive) | 0.25 | 1.19 (inactive) | 0.794 (inactive) | -0.528 (inactive) | 0.211 (inactive) | -0.0745 | 0.391 (inactive) | 0.652 (inactive) | 1.72
11 | [N-]=[N+]=Nc1ccccc1[C@H]1OC(c2ccc(OCCCO)cc2)=N[C@@]1(Cc1ccccc1)C(=O)N1CCCCC1 | 0.546 (inactive) | 0.51 | 31.2 (active) | 27.9 (active) | 2.35 (inactive) | 8.26 (active) | 0.583 | -1.52 (inactive) | 0.804 (inactive) | 1.62
12 | COCCOC(=O)N1C(=O)[C@@]2(c3cc(C#CC4=CCCCC4)ccc31)[C@H](c1ccc(OCCO)cc1)N1[C@H](c3ccccc3)[C@H](c3ccccc3)OC(=O)[C@H]1[C@@H]2C(=O)NC[C@H](O)c1ccccc1 | -0.149 (inactive) | 1.43 | 2.35 (inactive) | 1.31 (inactive) | -0.352 (inactive) | 0.482 (inactive) | 0.245 | 1.36 (inactive) | 0.849 (inactive) | 1.44
13 | COc1ccc(-c2cc3c(c(CCc4ccccc4)n2)[Si](C(C)C)(C(C)C)OC3)cn1 | -0.0928 (inactive) | -0.196 | 3.8 (inactive) | 0.745 (inactive) | -0.119 (inactive) | 0.114 (inactive) | -0.108 | -0.44 (inactive) | -0.0624 (inactive) | -1.49
14 | COc1ccc(CN(C2=CC[C@@]3(C(N)=O)C(=O)C(Cl)=C(Cl)C(=O)[C@@]3(C#N)C2)S(=O)(=O)c2ccc(Br)cc2)cc1 | 1.3 (inactive) | -0.0042 | 5.11 (inactive) | -1.24 (inactive) | -1.94 (inactive) | -2.3 (inactive) | 0.881 | 1.76 (inactive) | -0.275 (inactive) | 0.362
15 | CC(C)C[C@@H]1NC(=O)[C@@H]2C[C@H](C(=O)NCCCCN(C)C)[C@H](c3cccc(OCCO)c3)N2C1=O | 0.471 (inactive) | 0.0945 | 4.21 (inactive) | 0.239 (inactive) | 0.931 (inactive) | 0.128 (inactive) | 0.422 | 1.46 (inactive) | 1.13 (inactive) | 0.903
16 | CN(C)C(=O)[C@@]1(Cc2ccccc2CN=[N+]=[N-])N=C(c2ccc(OCCCO)cc2)O[C@H]1c1ccccc1CN=[N+]=[N-] | -0.395 (inactive) | 0.315 | 10.9 (active) | 1.46 (inactive) | 0.589 (inactive) | 0.515 (inactive) | 0.0709 | -0.379 (inactive) | 1.43 (inactive) | 2.09
17 | CC(C)N1C(=O)c2ccccc2[C@@H](C(=O)NC2CC2)[C@@H]1c1ccc(CO)cc1 | 0.258 (inactive) | 0.007 | 2.06 (inactive) | -0.0507 (inactive) | -0.0836 (inactive) | -0.307 (inactive) | 0.167 | 0.393 (inactive) | 0.708 (inactive) | 0.442
18 | COCCCNC(=O)[C@]1(CCS(=O)(=O)c2ccccc2)N=C(c2ccc(OCCCO)cc2)O[C@@H]1c1ccccc1N=[N+]=[N-] | 0.308 (inactive) | -0.0087 | 29.8 (active) | 28.1 (active) | 1.67 (inactive) | 2.02 (inactive) | 0.737 | 0.867 (inactive) | 0.235 (inactive) | -0.901
19 | CC(=O)NCCCC[C@@H]1NC(=O)[C@@H]2C[C@H](C(=O)NCCCC[N+](C)(C)C)[C@H](c3ccc(O)cc3)N2C1=O | -0.003 (inactive) | 0.389 | 0.369 (inactive) | -1.08 (inactive) | 0.267 (inactive) | -2.27 (inactive) | 1.34 | -3.26 (inactive) | -2.25 (inactive) | -4.41
20 | O=C(CS)NCCCCCCNC(=O)[C@H]1C[C@H]2C(=O)N[C@@H](Cc3ccccc3)C(=O)N2[C@H]1c1ccc(O)cc1 | -0.558 (inactive) | -0.54 | 8.58 (active) | 1.21 (inactive) | -0.177 (inactive) | 0.767 (inactive) | -0.0427 | 0.593 (inactive) | -0.0574 (inactive) | 1.08
21 | COC(=O)[C@@]1(Cc2ccc(OC)cc2)[C@H]2c3cc(C(=O)N(C)C)n(CCO)c3C[C@H]2CN1C(=O)c1ccccc1 | -1.2 (inactive) | 0.564 | 0.845 (inactive) | 0.145 (inactive) | 0.0732 (inactive) | 0.446 (inactive) | -0.775 | 0.331 (inactive) | -1.49 (inactive) | -1.91
